We go through two molecules from PubChem BioAssay (EPA / NIEHS).

SMILES strings stand for the structures. Calls of active or inactive are those of the source. The calls were made as follows: active = hit-call score of the fitted dose curve at least 0.9, where 1 is the maximum; inactive = score below 0.9.

Read-out in experiment [1]: CFLAR gene, CFLAR (gene 8837)
Kind of experiment: LTEA_HepaRG_CFLAR: Life Technologies and Expression Analysis (LTEA) Assay for CFLAR gene using HepaRG (AID 2283455). To be noted: mRNA level, 48 h; actives raise or lower the signal. In a few lines:
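Differentiated HepaRG cells in serum-free induction medium were exposed 48 h in duplicate to eight half-log concentrations up to 100 uM in 0.5% DMSO; mRNA measured by TaqMan qRT-PCR, normalized to ACTB, GAPDH, POLR2A; bidirectional fitting versus DMSO.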

Read-out in experiment [2]: Forkhead box O1 (FOXO1), FOXO1 (gene 2308)
Briefly: LTEA_HepaRG_FOXO1: Life Technologies and Expression Analysis (LTEA) Assay for Forkhead box O1 (FOXO1) using HepaRG (AID 2283456). Conditions: mRNA level, 48 h; actives raise or lower the signal. The gist of the method: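 Differentiated HepaRG cells, in serum-free induction medium with 0.5% DMSO, exposed 48 h in duplicate to 8-point half-log series from 100 uM. FOXO1 mRNA measured by TaqMan qRT-PCR, normalized to ACTB, GAPDH, POLR2A; bidirectional fit versus DMSO.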

Experiment [3] is described as follows: CEETOX_H295R_TESTO: CeeTox H295R High-throughput Steroidogenesis Assay for Testosterone (TESTO) (AID 2283457). Conditions: actives raise or lower the signal. In a few lines:
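Testosterone secreted into the medium over 48 h by H295R cells (maximum passage 10) was quantified by LC-MS/MS after MTBE extraction. Fitted in both directions against DMSO, with concentrations diluted until MTT viability was ≥70%.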

Read-out in experiment [4]: growth arrest and DNA damage 45 (GADD45A), GADD45A (gene 1647)
Briefly: LTEA_HepaRG_GADD45A: Life Technologies and Expression Analysis (LTEA) Assay for growth arrest and DNA damage 45 (GADD45A) using HepaRG (AID 2283458). To be noted: mRNA level, 48 h; actives raise or lower the signal. The gist of the method: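 Differentiated HepaRG cells exposed 48 h in serum-free induction medium to 8 concentrations, top 100 uM in half-log steps, 0.5% DMSO. GADD45A mRNA quantified by qRT-PCR, normalized to ACTB, GAPDH and POLR2A; bidirectional fit versus DMSO.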

Read-out in experiment [5]: Forkhead box O3 (FOXO3), FOXO3 (gene 2309)
Briefly: LTEA_HepaRG_FOXO3: Life Technologies and Expression Analysis (LTEA) Assay for Forkhead box O3 (FOXO3) using HepaRG (AID 2283459). Conditions: mRNA level, 48 h; actives raise or lower the signal. The gist of the method:
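Differentiated human HepaRG cells, 48 h post-plating, exposed in duplicate for 48 h in serum-free induction medium; 8-point half-log series from 100 uM in 0.5% DMSO. FOXO3 mRNA by TaqMan qRT-PCR, normalized to ACTB/GAPDH/POLR2A; bidirectional fit versus DMSO.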

Read-out in experiment [6]: ABC Transporter (ABCB1), ABCB1 (gene 5243)
Kind of experiment: LTEA_HepaRG_ABCB1: Life Technologies and Expression Analysis (LTEA) Assay for ABC Transporter (ABCB1) using HepaRG (AID 2283460). Conditions: mRNA level, 48 h; actives raise or lower the signal. In a few lines: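 HepaRG cells exposed in duplicate for 48 h in serum-free induction medium to eight half-log concentrations up to 100 uM in 0.5% DMSO. ABCB1 mRNA quantified by qRT-PCR, normalised to ACTB, GAPDH and POLR2A; fitted bidirectionally versus DMSO.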

Read-out in experiment [7]: growth arrest and DNA damage 45 (GADD45B), GADD45B (gene 4616)
Kind of experiment: LTEA_HepaRG_GADD45B: Life Technologies and Expression Analysis (LTEA) Assay for growth arrest and DNA damage 45 (GADD45B) using HepaRG (AID 2283461). Conditions: mRNA level, 48 h; actives raise or lower the signal. The gist of the method: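 Transcript level quantified by Fluidigm TaqMan qRT-PCR with three housekeeping genes for normalization, analyzed for up- or down-regulation against 0.5% DMSO. HepaRG cultures dosed 48 h at eight half-log concentrations up to 100 uM, duplicates.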

Read-out in experiment [8]: ABC Transporter (ABCC3), ABCC3 (gene 8714)
Briefly: LTEA_HepaRG_ABCC3: Life Technologies and Expression Analysis (LTEA) Assay for ABC Transporter (ABCC3) using HepaRG (AID 2283462). Conditions: mRNA level, 48 h; actives raise or lower the signal. In a few lines: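 Transcript level by TaqMan qRT-PCR, normalised to three housekeeping genes, fitted in both directions relative to vehicle. Chemicals tested in duplicate at eight half-log concentrations up to 100 uM for 48 h on HepaRG cells (0.5% DMSO).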

Read-out in experiment [9]: ABC Transporter (ABCB11), ABCB11 (gene 8647)
Briefly: LTEA_HepaRG_ABCB11: Life Technologies and Expression Analysis (LTEA) Assay for ABC Transporter (ABCB11) using HepaRG (AID 2283463). Conditions: mRNA level, 48 h; actives raise or lower the signal. In a few lines:
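Differentiated human HepaRG cells in serum-free induction medium, dosed in duplicate for 48 h. Eight-point half-log series from 100 uM in 0.5% DMSO; ABCB11 mRNA by qRT-PCR, normalized to ACTB, GAPDH, POLR2A, fitted bidirectionally versus DMSO.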

Read-out in experiment [10]: ABC Transporter (ABCC2), ABCC2 (gene 1244)
Briefly: LTEA_HepaRG_ABCC2: Life Technologies and Expression Analysis (LTEA) Assay for ABC Transporter (ABCC2) using HepaRG (AID 2283464). Conditions: mRNA level, 48 h; actives raise or lower the signal. In a few lines:
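Endpoint is ABCC2 transcript level from qRT-PCR, normalized to three housekeeping genes and fitted bidirectionally relative to DMSO. Human HepaRG cells received test chemical for 48 h at up to 100 uM (8 points, half-log steps, 0.5% DMSO), duplicate wells.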

Read-out in experiment [11]: Broad substrate specificity ATP-binding cassette transporter ABCG2 (Homo sapiens) (UniProt Q9UNQ0)
Kind of experiment: LTEA_HepaRG_ABCG2: Life Technologies and Expression Analysis (LTEA) Assay for ABC Transporter (ABCG2) using HepaRG (AID 2283465). To be noted: mRNA level, 48 h; actives raise or lower the signal. The gist of the method:
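Differentiated HepaRG cells were exposed for 48 h in serum-free induction medium to 8 half-log concentrations, top 100 uM, in 0.5% DMSO. ABCG2 mRNA was measured by qRT-PCR, normalized to ACTB, GAPDH and POLR2A, with bidirectional fitting versus DMSO.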

Read-out in experiment [12]: ATP-citrate lyase (ACLY), ACLY (gene 47)
Kind of experiment: LTEA_HepaRG_ACLY: Life Technologies and Expression Analysis (LTEA) Assay for ATP-citrate lyase (ACLY) using HepaRG (AID 2283466). To be noted: mRNA level, 48 h; actives raise or lower the signal. In a few lines:
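Differentiated HepaRG cells exposed 48 h in serum-free induction medium to eight half-log concentrations up to 100 uM in 0.5% DMSO, duplicates. Transcript measured by Fluidigm TaqMan qRT-PCR, normalized to ACTB, GAPDH, POLR2A; bidirectional fit versus DMSO.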

Read-out in experiment [13]: Peroxisomal acyl-coenzyme A oxidase 1 (ACOX1) gene, ACOX1 (gene 51)
Kind of experiment: LTEA_HepaRG_ACOX1: Life Technologies and Expression Analysis (LTEA) Assay for Peroxisomal acyl-coenzyme A oxidase 1 (ACOX1) gene using HepaRG (AID 2283467). Conditions: mRNA level, 48 h; actives raise or lower the signal. The gist of the method: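 HepaRG cells, plated 48 h then switched to serum-free induction medium, were exposed in duplicate for 48 h to 8-point half-log concentrations up to 100 uM in 0.5% DMSO. ACOX1 mRNA was measured by qRT-PCR, normalized to ACTB/GAPDH/POLR2A, and fitted bidirectionally versus DMSO.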

Read-out in experiment [14]: Alkaline Phosphatase, Placental (ALPP) gene, ALPP (gene 250)
Briefly: LTEA_HepaRG_ALPP: Life Technologies and Expression Analysis (LTEA) Assay for Alkaline Phosphatase, Placental (ALPP) gene using HepaRG (AID 2283468). To be noted: mRNA level, 48 h; actives raise or lower the signal. The gist of the method:
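ALPP transcript level, measured by qRT-PCR and normalized to three housekeeping genes (ACTB, GAPDH, POLR2A), after 48 h dosing of differentiated HepaRG in serum-free induction medium. Top concentration 100 uM with half-log dilutions (8 points, 0.5% DMSO, duplicates); bidirectional fitting relative to DMSO.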

Read-out in experiment [15]: Bcl-2 (BAD) gene, BAD (gene 572)
Briefly: LTEA_HepaRG_BAD: Life Technologies and Expression Analysis (LTEA) Assay for Bcl-2 (BAD) gene using HepaRG (AID 2283469). Conditions: mRNA level, 48 h; actives raise or lower the signal. The gist of the method: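 Differentiated HepaRG cells were exposed in duplicate in 0.5% DMSO for 48 h to eight-point half-log concentrations up to 100 uM. BAD mRNA was measured by Fluidigm TaqMan qRT-PCR, normalized to ACTB, GAPDH and POLR2A, and fitted bidirectionally against DMSO.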

Read-out in experiment [16]: Bcl-2 (BAX) gene, BAX (gene 581)
Briefly: LTEA_HepaRG_BAX: Life Technologies and Expression Analysis (LTEA) Assay for Bcl-2 (BAX) gene using HepaRG (AID 2283470). Conditions: mRNA level, 48 h; actives raise or lower the signal. In a few lines:
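Differentiated HepaRG cells exposed 48 h in serum-free induction medium, eight half-log concentrations from 100 uM, in duplicate, 0.5% DMSO vehicle. BAX mRNA by TaqMan qRT-PCR, normalised to ACTB, GAPDH and POLR2A.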

Read-out in experiment [17]: Alpha-fetoprotein (AFP) gene, AFP (gene 174)
Briefly: LTEA_HepaRG_AFP: Life Technologies and Expression Analysis (LTEA) Assay for Alpha-fetoprotein (AFP) gene using HepaRG (AID 2283472). Conditions: mRNA level, 48 h; actives raise or lower the signal. The gist of the method: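 Differentiated human HepaRG cells exposed 48 h in serum-free induction medium, 8-point half-log series from 100 uM in 0.5% DMSO, duplicate. AFP mRNA by qRT-PCR, normalized to ACTB, GAPDH, POLR2A; bidirectional fit vs DMSO.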

Read-out in experiment [18]: BCL2L11 (gene 10018)
Briefly: LTEA_HepaRG_BCL2L11: Life Technologies and Expression Analysis (LTEA) Assay for Bcl-2 (BCL2L11) gene using HepaRG (AID 2283473). Conditions: mRNA level, 48 h; actives raise or lower the signal. The gist of the method:
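BCL2L11 transcript levels are measured by Fluidigm qRT-PCR, normalized to three housekeeping genes. HepaRG cultures were plated 48 h, then treated 48 h with test chemical (top 100 uM, half-log, 0.5% DMSO vehicle); curves were fitted bidirectionally against DMSO.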

Read-out in experiment [19]: Apolipoprotein A-V (APOA5) gene, APOA5 (gene 116519)
Kind of experiment: LTEA_HepaRG_APOA5: Life Technologies and Expression Analysis (LTEA) Assay for Apolipoprotein A-V (APOA5) gene using HepaRG (AID 2283474). Conditions: mRNA level, 48 h; actives raise or lower the signal. The gist of the method:
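APOA5 transcript levels were quantified by qRT-PCR, normalized to three housekeeping genes, after 48 h chemical treatment of HepaRG cells (8 points, 100 uM maximum, half-log steps, 0.5% DMSO). Curves fitted in both directions against vehicle.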

Read-out in experiment [20]: adenosine kinase (ADK) gene, ADK (gene 132)
Kind of experiment: LTEA_HepaRG_ADK: Life Technologies and Expression Analysis (LTEA) Assay for adenosine kinase (ADK) gene using HepaRG (AID 2283471). Conditions: mRNA level, 48 h; actives raise or lower the signal. The gist of the method: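 ADK expression quantified by qRT-PCR, normalised to three housekeeping genes, after 48 h exposure of HepaRG cells to eight concentrations (top 100 uM, half-log steps, duplicate, 0.5% DMSO). Up- or down-regulation fitted relative to vehicle.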

Sequence of Broad substrate specificity ATP-binding cassette transporter ABCG2 (Homo sapiens) (Q9UNQ0 whole entry, looked up): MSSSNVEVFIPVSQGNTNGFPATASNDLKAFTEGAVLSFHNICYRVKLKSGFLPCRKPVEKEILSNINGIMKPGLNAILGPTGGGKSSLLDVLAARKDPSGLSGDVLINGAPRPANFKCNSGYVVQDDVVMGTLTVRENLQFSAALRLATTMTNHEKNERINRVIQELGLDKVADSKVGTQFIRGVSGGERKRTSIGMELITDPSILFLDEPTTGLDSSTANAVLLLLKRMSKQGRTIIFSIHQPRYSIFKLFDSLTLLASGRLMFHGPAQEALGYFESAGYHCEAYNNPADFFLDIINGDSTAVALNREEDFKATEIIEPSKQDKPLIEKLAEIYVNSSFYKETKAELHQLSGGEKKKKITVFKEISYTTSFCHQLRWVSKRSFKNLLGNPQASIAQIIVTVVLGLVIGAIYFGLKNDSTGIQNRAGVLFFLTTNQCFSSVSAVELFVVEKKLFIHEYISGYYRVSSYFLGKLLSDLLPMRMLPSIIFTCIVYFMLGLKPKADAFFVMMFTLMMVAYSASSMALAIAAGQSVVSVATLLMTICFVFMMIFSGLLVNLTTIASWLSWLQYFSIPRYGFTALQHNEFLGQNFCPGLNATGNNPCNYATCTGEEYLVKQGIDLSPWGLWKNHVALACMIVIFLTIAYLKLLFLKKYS

Take `O=C(Nc1ccc(Cl)cc1)Nc1ccc(Cl)c(Cl)c1`: the call in experiment [1], in experiment [3], in experiment [8], in [10], in experiment [15] and in experiment [17] was inactive. In addition, the result in experiment [18] was inactive. Further, the concentration at half-maximal activity (AC50) in experiment [2] was 18.6 µM (active); in [4], 21.7 µM (active); in experiment [5], 11.8 µM (active); in [6], 18.9 µM (active); in experiment [7] it was 22.9 µM (active); in [9], 15 µM (active). In addition, the AC50 in experiment [11] was 12.4 µM (active); in experiment [12], 17.5 µM (active); in experiment [13], 18.5 µM (active); in [14], 19.6 µM (active); in [16], 29.2 µM (active); in experiment [19] it was 21.4 µM (active).

Take `CCCCCCCCN(C)CCCCCCCC`: the molecule was classed as inactive in experiment [1], in experiment [2], in experiment [3], in experiment [4], in experiment [5] and in experiment [6]. For the same molecule, the molecule was called inactive in [7], in [8], in [9], in experiment [10], in experiment [12] and in experiment [13]. The molecule was classed as inactive in experiment [14], in experiment [15], in experiment [16], in [20], in experiment [17] and in experiment [18]. Further, the molecule was classed as inactive in [19].

Usually AC50 stands for the midpoint of the concentration-response curve, whichever way the signal moves.
